Results published in the supplement of paper PMC10127200.
Where a name gives a salt, the structure may show the parent alone.

Tests used:
Experiment in all cases: Euclidean distance of Cell Painting phenotypic profile (signed KS, 77 features) to DMSO centroid (dimensionless distance); 5 or 10 uM (library dependent); higher = stronger phenotypic change vs DMSO (phenoactivity)
Conditions in all cases: 48 h
786-O = tested on: 786-O
Procedure, shortened: (§1)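 Five cancer lines and a healthy fibroblast line received library compounds at 10 or 5 uM (library-dependent, 0.1% DMSO final) for 48 h. Stained cells were imaged confocally at 20X (9 fields/well). Harmony extracted 77 features, each scored as a signed Kolmogorov-Smirnov statistic against same-plate vehicle wells. Profiles were plate-position corrected, correlation-weighted and replicate-averaged at the top dose. Phenoactivity is the Euclidean distance from each profile to the median vehicle profile.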

A549 = tested on: A549
Procedure, shortened: as §1

DU145 = tested on: DU145
Procedure, shortened: as §1

FB = tested on: FB
Procedure, shortened: as §1

HEPG2 = tested on: HEPG2
Procedure, shortened: as §1

OVCAR4 = tested on: OVCAR4
Procedure, shortened: as §1

SMILES	Euclidean distance (786-O)	Euclidean distance (A549)	Euclidean distance (DU145)	Euclidean distance (FB)	Euclidean distance (HEPG2)	Euclidean distance (OVCAR4)
COc1cc(C(=O)NCc2ccc(OCCN(C)C)cc2)cc(OC)c1OC [Tribenzagan Hydrochloride]	1.18	1.99	1.05	1.12	1.07	1.09
O=C(c1cc(Cc2n[nH]c(=O)c3ccccc23)ccc1F)N1CCN(C(=O)C2CC2)CC1	1.56	1.23	0.958	1.7	1.21	1.11
Cc1cn(-c2cc(NC(=O)c3ccc(C)c(Nc4nccc(-c5cccnc5)n4)c3)cc(C(F)(F)F)c2)cn1 [Nilotinib (AMN-107)]	2.33	3.94	3.46	2.13	1.09	1.8
O=C(Cn1cnnn1)N[C@@H]1C(=O)N2C(C(=O)O)=C(CSc3nncs3)CS[C@H]12 [Ceftezole]	1.01	0.658	0.963	1.09	0.476	0.782
CC[N+](CC)(CC)CC [Tetraethylammonium bromide]	1.58	0.816	0.857	0.968	1.11	0.715
OCC1=C[C@@H](O)[C@@H]2C=CO[C@@H](O[C@@H]3O[C@H](CO)[C@@H](O)[C@H](O)[C@H]3O)[C@H]12 [Aucubin]	0.893	0.414	2.53	0.949	0.503	1.5
CC1=CC[C@@](O)(C(C)C)CC1 [Terpinen-4-ol]	0.644	0.999	0.827	0.873	0.873	0.882
C/C=C(/C(=C/C)c1ccc(O)cc1)c1ccc(O)cc1 [Dienestrol]	0.782	0.603	0.8	0.859	0.715	0.784
O=C(c1ccccc1)c1ccc2n1CCC2C(=O)O (stereo not given) [Ketorolac]	1.49	1.29	0.701	0.977	0.545	1.06
O=C(Nc1ccccc1-c1cn2c(CN3CCNCC3)csc2n1)c1cnc2ccccc2n1	6.03	5.64	5.63	5.74	5.23	5.14
O=C(O)Cc1cc(I)c(Oc2ccc(O)c(I)c2)c(I)c1 [Tiratricol]	0.855	0.554	0.644	0.597	0.536	0.847
O=C(O)CCCCC(CCSCc1ccccc1)SCc1ccccc1 (stereo not given)	0.848	0.928	1.09	0.687	0.938	0.821
COc1ccccc1N1CCN(CCN(C(=O)C2CCCCC2)c2ccccn2)CC1	0.724	1.67	1.84	3.28	2.11	4.14
CCOc1ccccc1OC(c1ccccc1)C1CNCCO1 (stereo not given) [Reboxetine mesylate]	1.05	0.873	2.32	0.844	2.49	0.786
CCc1ccc(/C=C2/SC(=S)NC2=O)cc1	0.453	0.809	1.03	1.15	0.771	0.723
CSc1ccc(C(=O)/C=C/c2cc(C)c(OC(C)(C)C(=O)O)c(C)c2)cc1 [Elafibranor]	1.24	1.28	0.801	1.43	0.747	0.978
COc1ccc2c(O[C@@H]3C[C@H]4C(=O)N[C@]5(C(=O)NS(=O)(=O)C6CC6)C[C@H]5/C=C\CCCCN(C)C(=O)[C@@H]4C3)cc(-c3nc(C(C)C)cs3)nc2c1C [Simeprevir]	1.38	2.3	1.29	0.939	0.799	1.23
O=C1C(N(CO)C(=O)NCO)N(CO)C(=O)N1CO (stereo not given) [Diazolidinyl urea]	0.723	0.505	1.01	0.783	0.465	0.927
COCCOc1cnc2ccn([C@H](C)c3nnc4c(F)cc(-c5cnn(C)c5)cn34)c(=O)c2c1	1.01	1.18	1.5	1.29	1.39	1.46
COc1ccc(CCNCC(O)COc2cccc(C)c2)cc1OC (stereo not given) [Bevantolol hydrochloride]	1.02	0.717	1.07	1.21	0.573	1.03
CC(C)NCC(O)c1ccc(O)c(O)c1 (stereo not given) [Isoproterenol sulfate dihydrate]	1.03	0.632	2.58	1.23	0.763	0.894
CNC(=O)c1cc(Oc2ccc(NC(=O)Nc3ccc(Cl)c(C(F)(F)F)c3)c(F)c2)ccn1 [Regorafenib (BAY 73-4506)]	1.82	2.6	1.66	1.6	1.42	1.63
CN(C)CCCCC(=O)Nc1ccc(NC(=S)NC(=O)c2ccc(C(C)(C)C)cc2)cc1 [Tenovin-6]	2.9	3.08	1.61	3.01	3.46	1.95
CCCC1CC(C(=O)NC(C(C)Cl)C2OC(SC)C(O)C(O)C2O)N(C)C1 (stereo not given) [Clindamycin alcoholate]	1.37	0.413	1.04	0.986	1.01	1.02
COCCc1ccc(OCC(O)CNC(C)C)cc1 (stereo not given) [Metoprolol Tartrate]	0.573	0.762	0.69	0.67	0.507	0.885
